Measured values from ChEMBL document CHEMBL1201862, “PubChem BioAssay data set” (2004).

These compounds were tested against Huntingtin (Homo sapiens) (UniProt P42858) (assay: Quantitative High-Throughput Multiplex Assay to Identify Dual Action Probes in a Cell Model of Huntington: Summary. [Related pubchem assays (depositor defined):AID1471, AID1688, AID2669, AID2672, AID2673, AID2713]).
Format: functional

Sequence of Huntingtin (Homo sapiens) (P42858 whole entry): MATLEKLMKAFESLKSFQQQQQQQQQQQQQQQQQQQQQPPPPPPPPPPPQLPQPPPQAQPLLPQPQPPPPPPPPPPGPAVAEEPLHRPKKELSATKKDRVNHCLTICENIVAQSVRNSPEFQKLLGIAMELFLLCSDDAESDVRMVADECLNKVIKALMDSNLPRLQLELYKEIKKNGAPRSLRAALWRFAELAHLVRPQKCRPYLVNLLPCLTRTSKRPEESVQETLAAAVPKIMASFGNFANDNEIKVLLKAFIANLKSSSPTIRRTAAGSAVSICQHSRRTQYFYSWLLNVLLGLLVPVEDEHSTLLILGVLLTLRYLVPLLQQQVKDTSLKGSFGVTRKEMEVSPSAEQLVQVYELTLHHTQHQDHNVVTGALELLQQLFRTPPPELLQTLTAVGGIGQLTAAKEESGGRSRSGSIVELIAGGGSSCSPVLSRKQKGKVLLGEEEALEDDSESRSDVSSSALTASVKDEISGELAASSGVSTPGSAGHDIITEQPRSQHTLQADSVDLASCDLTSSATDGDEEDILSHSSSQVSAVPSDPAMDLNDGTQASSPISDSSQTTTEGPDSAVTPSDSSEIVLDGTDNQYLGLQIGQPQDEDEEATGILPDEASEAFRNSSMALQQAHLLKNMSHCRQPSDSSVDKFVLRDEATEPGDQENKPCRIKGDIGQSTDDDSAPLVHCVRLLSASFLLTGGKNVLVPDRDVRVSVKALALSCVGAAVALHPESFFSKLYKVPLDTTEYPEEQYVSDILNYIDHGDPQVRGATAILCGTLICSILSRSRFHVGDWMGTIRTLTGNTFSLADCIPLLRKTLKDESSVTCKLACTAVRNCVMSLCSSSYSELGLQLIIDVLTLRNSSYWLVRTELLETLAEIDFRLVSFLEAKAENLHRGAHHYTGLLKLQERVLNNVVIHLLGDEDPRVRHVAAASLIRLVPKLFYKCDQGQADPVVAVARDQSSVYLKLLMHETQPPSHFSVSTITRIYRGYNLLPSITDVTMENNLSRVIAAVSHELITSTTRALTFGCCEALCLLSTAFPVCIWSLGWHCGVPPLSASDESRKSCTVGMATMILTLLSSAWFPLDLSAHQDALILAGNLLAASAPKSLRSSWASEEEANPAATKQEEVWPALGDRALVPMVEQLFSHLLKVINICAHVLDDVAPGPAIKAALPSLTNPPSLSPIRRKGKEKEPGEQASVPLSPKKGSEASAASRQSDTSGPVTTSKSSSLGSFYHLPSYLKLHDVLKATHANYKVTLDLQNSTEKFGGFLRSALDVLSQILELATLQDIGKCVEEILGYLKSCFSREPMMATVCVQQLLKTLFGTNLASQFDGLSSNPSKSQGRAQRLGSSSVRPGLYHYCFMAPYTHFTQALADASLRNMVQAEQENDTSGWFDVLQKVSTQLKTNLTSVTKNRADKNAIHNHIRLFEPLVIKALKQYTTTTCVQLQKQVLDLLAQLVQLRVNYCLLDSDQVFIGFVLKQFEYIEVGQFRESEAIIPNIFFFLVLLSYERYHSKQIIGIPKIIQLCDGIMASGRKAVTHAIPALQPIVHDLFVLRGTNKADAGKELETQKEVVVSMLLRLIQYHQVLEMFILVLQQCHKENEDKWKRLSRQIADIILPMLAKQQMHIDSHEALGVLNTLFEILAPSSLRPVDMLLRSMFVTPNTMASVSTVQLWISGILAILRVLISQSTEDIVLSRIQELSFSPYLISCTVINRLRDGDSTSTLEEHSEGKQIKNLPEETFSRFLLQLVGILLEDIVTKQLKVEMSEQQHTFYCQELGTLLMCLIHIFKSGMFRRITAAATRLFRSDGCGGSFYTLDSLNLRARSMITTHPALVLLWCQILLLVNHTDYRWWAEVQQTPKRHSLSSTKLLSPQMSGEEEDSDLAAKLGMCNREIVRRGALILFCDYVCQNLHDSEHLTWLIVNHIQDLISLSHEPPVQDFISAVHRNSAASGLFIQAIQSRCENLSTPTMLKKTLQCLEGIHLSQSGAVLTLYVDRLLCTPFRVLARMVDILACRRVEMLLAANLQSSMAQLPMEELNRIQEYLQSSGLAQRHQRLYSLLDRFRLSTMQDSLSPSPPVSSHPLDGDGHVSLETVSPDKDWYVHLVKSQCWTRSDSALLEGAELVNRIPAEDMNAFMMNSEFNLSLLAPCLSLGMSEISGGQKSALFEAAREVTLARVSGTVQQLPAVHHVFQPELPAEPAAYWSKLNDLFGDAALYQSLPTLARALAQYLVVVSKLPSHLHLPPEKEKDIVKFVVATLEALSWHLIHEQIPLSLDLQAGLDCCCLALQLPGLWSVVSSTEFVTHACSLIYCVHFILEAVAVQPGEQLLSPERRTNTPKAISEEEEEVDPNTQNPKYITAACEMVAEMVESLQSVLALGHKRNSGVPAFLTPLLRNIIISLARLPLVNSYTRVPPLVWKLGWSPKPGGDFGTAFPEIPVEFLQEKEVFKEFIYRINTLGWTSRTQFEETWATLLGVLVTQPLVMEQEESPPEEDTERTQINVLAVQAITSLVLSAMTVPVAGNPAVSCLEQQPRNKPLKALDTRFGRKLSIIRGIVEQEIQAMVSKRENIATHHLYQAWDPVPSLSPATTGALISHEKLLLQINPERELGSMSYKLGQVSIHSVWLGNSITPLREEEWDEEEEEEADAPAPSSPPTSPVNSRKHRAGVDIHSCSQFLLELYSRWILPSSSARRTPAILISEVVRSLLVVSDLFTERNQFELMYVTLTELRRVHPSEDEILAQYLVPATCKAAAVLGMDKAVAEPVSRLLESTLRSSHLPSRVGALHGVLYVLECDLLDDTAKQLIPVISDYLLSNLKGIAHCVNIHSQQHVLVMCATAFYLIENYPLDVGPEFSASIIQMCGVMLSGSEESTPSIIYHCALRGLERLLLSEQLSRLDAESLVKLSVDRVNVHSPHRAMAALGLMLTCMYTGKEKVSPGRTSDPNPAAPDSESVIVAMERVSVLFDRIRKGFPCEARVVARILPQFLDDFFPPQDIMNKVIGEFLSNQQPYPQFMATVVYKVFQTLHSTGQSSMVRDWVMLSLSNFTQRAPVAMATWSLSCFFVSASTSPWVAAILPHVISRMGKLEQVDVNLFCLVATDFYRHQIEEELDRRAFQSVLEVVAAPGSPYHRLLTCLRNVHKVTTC

Row | SMILES | Potency
1 | Cn1nnnc1Sc1ncnc2scc(-c3ccccc3F)c12 | 12.6 µM (active)
2 | Cc1cccc(-c2csc3ncnc(Sc4nnnn4C)c23)c1 | 15.8 µM (active)
3 | Cn1nnnc1Sc1ncnc2scc(-c3cccc(F)c3)c12 | 7.94 µM (active)
4 | COc1cccc(-c2csc3ncnc(Sc4nnnn4C)c23)c1 | 7.94 µM (active)
5 | COc1ccccc1-c1csc2ncnc(Sc3nnnn3C)c12 | 79.4 µM (active)
6 | Cn1nnnc1Sc1ncnc2scc(-c3ccc(Cl)cc3)c12 | 15.8 µM (active)
7 | Cc1ccccc1-c1csc2ncnc(Sc3nnnn3C)c12 | 63.1 µM (active)
8 | COc1ccc(-c2csc3ncnc(Sc4nnnn4C)c23)cc1 | 12.6 µM (active)
9 | Cn1nnnc1Sc1ncnc2scc(-c3ccccc3)c12 | 8.68 µM
10 | Cc1ccc(-c2csc3ncnc(Sc4nnnn4C)c23)cc1 | 15.8 µM (active)
11 | Cn1nnnc1Sc1ncnc2scc(-c3ccccc3C(F)(F)F)c12 | 25.1 µM (active)
